# Test results taken from the supplement of paper PMC8728848.
# This excerpt belongs to a sample that is enriched for the strongest signals.
# B1: FaeGab (Escherichia coli) (protein)
# chain: WMTGDFNGSVDIGGSITADDYRQKWEWKVGTGLNGFGNVLNDLTNGGTKLTITVTGNKPILLGRTKEAFATPVSGGVDGIPQIAFTDYEGASVKLRNTDGETNKGLAYFVLPMKNAEGTKVGSVKVNASYAGVFGKGGVTSADGELFSLFADGLRAIFYGGLTTTVSGAALTSGSAAAARTELFGSLSRNDILGQIQRVNANITSLVDVAGSYREDMEYTDGTVVSAAYALGIANGQTIEATFNQAVTTSTQWSAPLNVAITYY
# What was measured:
# Assay in all cases: glycan array binding signal (z-score within array); higher = stronger binding
# Settings in all cases: glycan notation: IUPAC condensed, linker removed
# [1] = target: Fuc(a1-2)Gal(b1-4)[Fuc(a1-3)]GlcNAc(b1-3)Gal(b1-4)[Fuc(a1-3)]GlcNAc(b1-3)Gal(b1-4)[Fuc(a1-3)]GlcNAc
# Method in brief: (§1)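 The Consortium for Functional Glycomics database supplied 3228 glycan arrays, of which those lacking an available protein sequence were dropped. The binding signal, a within-array Z-score, was averaged across arrays of the same protein sequence and across linkers. Negative scores can be read as non-binding.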
# Gal(a1-3)Gal = target: Gal(a1-3)Gal
# Method in brief: as §1
# [2] = target: Gal(b1-3)GlcNAc(b1-3)Gal(b1-4)GlcNAc
# Method in brief: as §1
# Gal3S(b1-3)GlcNAc = target: Gal3S(b1-3)GlcNAc
# Method in brief: as §1
# Gal6S(b1-4)GlcNAc = target: Gal6S(b1-4)GlcNAc
# Method in brief: as §1
# Glc(a1-4)Glc = target: Glc(a1-4)Glc
# Method in brief: as §1
# Glc(a1-6)Glc(a1-6)Glc = target: Glc(a1-6)Glc(a1-6)Glc
# Method in brief: as §1
# Glc(b1-4)Glc = target: Glc(b1-4)Glc
# Method in brief: as §1
# [3] = target: GlcNAc(b1-4)GlcNAc(b1-4)GlcNAc
# Method in brief: as §1
# [4] = target: Man(a1-2)Man(a1-2)Man(a1-6)[Man(a1-3)]Man
# Method in brief: as §1
# Neu5Ac(a2-3)Gal = target: Neu5Ac(a2-3)Gal
# Method in brief: as §1
# [5] = target: Neu5Ac(a2-3)[Neu5Ac(a2-6)]GalNAc
# Method in brief: as §1
# [6] = target: Neu5Ac(a2-6)Gal(b1-4)GlcNAc(b1-3)Gal(b1-4)[Fuc(a1-3)]GlcNAc(b1-3)Gal(b1-4)[Fuc(a1-3)]GlcNAc
# Method in brief: as §1
# [7] = target: Neu5Ac(a2-8)Neu5Ac(a2-8)Neu5Ac(a2-8)Neu5Ac(a2-3)[GalNAc(b1-4)]Gal(b1-4)Glc
# Method in brief: as §1
# [8] = target: Neu5Ac(b2-6)Gal(b1-4)GlcNAc
# Method in brief: as §1
# [9] = target: Neu5Gc(a2-6)Gal(b1-4)GlcNAc
# Method in brief: as §1
binder,measurement,setting,value
B1,glycan array binding signal (z-score),[1],-0.302
same,glycan array binding signal (z-score),Gal(a1-3)Gal,0.089
same,glycan array binding signal (z-score),[2],-0.347
same,glycan array binding signal (z-score),Gal3S(b1-3)GlcNAc,-0.012
same,glycan array binding signal (z-score),Gal6S(b1-4)GlcNAc,-0.201
same,glycan array binding signal (z-score),Glc(a1-4)Glc,8.87
same,glycan array binding signal (z-score),Glc(a1-6)Glc(a1-6)Glc,10.2
same,glycan array binding signal (z-score),Glc(b1-4)Glc,4.4
same,glycan array binding signal (z-score),[3],0.132
same,glycan array binding signal (z-score),[4],1.91
same,glycan array binding signal (z-score),Neu5Ac(a2-3)Gal,-0.477
same,glycan array binding signal (z-score),[5],-0.489
same,glycan array binding signal (z-score),[6],-0.433
same,glycan array binding signal (z-score),[7],-0.352
same,glycan array binding signal (z-score),[8],-0.473
same,glycan array binding signal (z-score),[9],-0.5
